High-throughput results deposited in PubChem BioAssay by The Scripps Research Institute Molecular Screening Center.
pPAFAH FP inh – pPAFAH (human) enzyme inhibition; inhibition, % at 3.39 µM; 330,000 tested, 1.5% active; recombinant pPAFAH, FP-rhodamine probe fluorescence polarization; Q13093;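 active = inhibition above the mean inhibition across the screen plus 3 SD, cut at about 25% in these data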;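 also: inhibitors block binding of the rhodamine activity-based probe so polarization drops; 0% = enzyme with DMSO and 100% = wells lacking pPAFAH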
Fam108B counter – blocks mouse Fam108B hydrolase in RBBP9 counter-screen; recombinant Fam108B, FP-Rh probe fluorescence polarization; inhibition, % at 9.51 µM; 300,000 tested, 0.33% active;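 active = inhibition above the screen mean inhibition plus 3 SD, computed separately per campaign, cut at about 18% in these data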;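 also: inhibitors lower polarization as less probe binds the enzyme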
PAFAH2 FP inh – inhibitors of human PAFAH2; Q99487; recombinant PAFAH2, FP-rhodamine activity probe, fluorescence polarization; inhibition, % at 3.39 µM; 340,000 tested, 0.99% active;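 active = inhibition above the mean over all tested compounds plus 3 SD, cut at about 30% in these data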;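 also: inhibitors block probe labeling of enzyme so polarization drops; 0% = enzyme with DMSO and 100% = wells lacking PAFAH2 protein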
PAFAH1B2 inh – PAFAH1B2 (human) inhibition; AID 492953; 340,000 tested, 1.2% active; recombinant PAFAH1B2, FP-rhodamine activity probe, fluorescence polarization; P68402; inhibition, % at 3.39 µM;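 active = inhibition above the mean of all tested compounds plus 3 SD, cut at about 24% in these data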;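 also: 0% = enzyme with DMSO and 100% = wells lacking PAFAH1B2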
Target sequence (P68402 whole entry, looked up): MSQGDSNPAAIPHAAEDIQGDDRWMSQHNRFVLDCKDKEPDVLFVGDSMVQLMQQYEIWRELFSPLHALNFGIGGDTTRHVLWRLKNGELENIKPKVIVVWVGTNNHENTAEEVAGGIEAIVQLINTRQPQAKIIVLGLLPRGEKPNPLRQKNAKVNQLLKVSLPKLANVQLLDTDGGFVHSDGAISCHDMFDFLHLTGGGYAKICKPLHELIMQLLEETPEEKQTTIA
PME-1 inh – PME-1 (human) inhibition | inhibition, % at 5.9 µM | recombinant PME-1, FP-Rh probe fluorescence polarization | 320,000 tested, 0.53% active;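 active = inhibition above the campaign mean of all compounds plus 3 SD, cut at about 26% in these data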;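 also: competitive labeling of PME-1 active site by serine hydrolase directed probe; 0% = PME-1 with DMSO and 100% = wells lacking PME-1 enzyme; inhibitors block probe labeling so polarization falls and inhibition rises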
PAFAH1B3 inh – inhibitors of human PAFAH1B3 | inhibition, % at 3.39 µM | recombinant PAFAH1B3, FP-rhodamine probe, fluorescence polarization | Q15102 | 340,000 tested, 0.28% active;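 active = inhibition above the screen-wide average of all tested compounds plus 3 SD, cut at about 25% in these data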;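 also: 0% = enzyme with DMSO only and 100% = wells lacking PAFAH1B3 protein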
Starred values were filed as active, the others as inactive; x = no result shown. The list is not random: actives were taken first. Their share in the collection is about 2.8%.

SMILES	pPAFAH FP inh	Fam108B counter	PAFAH2 FP inh	PAFAH1B2 inh	PME-1 inh	PAFAH1B3 inh
CCOC(=O)C1CCN(Cc2ccc(OC)c(OCc3ccccc3)c2)CC1	3	1	-2	5	1	8
O=C(CNC(=O)c1ccc(Cl)cc1)NNc1c(F)c(F)cc(F)c1F	5	x	2	5	x	1
CC(=O)N1c2ccc(S(=O)(=O)NCCc3ccc(Cl)cc3)cc2CC1C (stereo not drawn)	30*	0	-2	16	2	-3
O=C(NCc1ccncc1)C12CC3CC(CC(C3)C1)C2	1	3	5	9	3	0
Cc1c2ccccc2nc2ccccc12	0	5	3	5	-2	3
O=C(COC(=O)Cc1ccc(Cl)cc1)Nc1ccc(OC(F)F)cc1	29*	2	-2	-1	2	-5
O=C(NCc1ccccc1)C1CC(=O)N(c2ccc(OCC(=O)N3CCOCC3)cc2)C1 (stereo not drawn)	-4	1	-2	5	3	0
O=C1CCCC/C1=C\Nc1ccc(O)cc1	26*	2	4	0	4	5
Cn1cnnc1SCc1ccc(C(=O)NN)cc1	1	7	-8	2	-2	-1
COc1ccc(OC)c(Nc2nc(-c3sc(NC(=O)C(C)(C)C)nc3C)cs2)c1	30*	6	15	3	2	6
COc1ccc(C(=O)NCC(=O)N/N=C(\C)c2ccco2)cc1OC	-8	0	1	5	-1	6
Cc1noc(C)c1CSCC(=O)Nc1cccc(C(F)(F)F)c1	-3	x	-4	7	x	4
CCN(CC)S(=O)(=O)c1ccc(C(=O)NNC(=O)C2CCN(S(=O)(=O)c3ccc(Cl)cc3)CC2)cc1	1	0	8	36*	-1	6
O=C(O)C1Nc2c(C(F)(F)F)ccc(Cl)c2C2C=CCC12 (stereo not drawn)	15	-3	5	1	1	11
CN1CCN(C(=O)c2cc([N+](=O)[O-])cc([N+](=O)[O-])c2)CC1	-4	-1	12	-1	-1	11
COc1ccccc1C(=O)NC(=S)Nc1cccc2cc(O)ccc12	7	5	-3	-2	31*	-3
COc1cccc(NC(=O)CN2CCc3ccccc3C2)c1	3	1	8	8	-4	-3
COc1cc(S(=O)(=O)NC(Cc2c[nH]c3ccccc23)C(=O)O)ccc1NC(C)=O (stereo not drawn)	-7	2	-1	5	-6	3
O=C(NNC(=O)C12CC3CC(CC(C3)C1)C2)c1cccc([N+](=O)[O-])c1	6	1	1	30*	-3	6
S=C1NCCOCCNC(=S)NCCOCCOCCN1	26*	-4	6	-3	0	0
CCOc1ccc(/C(O)=C2/C(=O)C(=O)N(c3ccccn3)C2c2ccc(F)cc2)c(C)c1 (stereo not drawn)	6	5	0	7	0	2
CC12CCC(=O)N1C(C(=O)Nc1cc(C(F)(F)F)ccc1N1CCCCC1)CS2 (stereo not drawn)	5	2	9	3	1	4
COc1ccccc1NS(=O)(=O)c1ccc(O)c(C(=O)OCC(=O)Nc2ccccc2F)c1	3	1	34*	7	0	7
CC(C)(C)[C@@H]1C=C(C(=O)O)[C@H](c2ccc(Cl)cc2)N1S(=O)(=O)c1ccccc1	5	x	-1	27*	x	10
COC(=O)/C=C/c1cc(F)ccc1S(=O)(=O)NC(C)(C)C	-4	3	0	9	-3	4
Cc1nn(-c2ccccc2)c(Cl)c1/C=N/NC(=O)c1ccc(NS(=O)(=O)c2cccs2)cc1	13	-1	x	x	-4	x
